The source made the active and inactive calls. Rule for the calls: active = hit-call score of the fitted dose curve at least 0.9, where 1 is the maximum; inactive = score below 0.9.

Conditions in all cases: mRNA level, 48 h; actives raise or lower the signal
Read-out in one assay: CYP4A11 (gene 1579)
Put plainly: LTEA_HepaRG_CYP4A11: Life Technologies and Expression Analysis (LTEA) Assay for CYP4A11 using HepaRG (AID 2283486). The method in brief:
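Human hepatic HepaRG cultures receive duplicate 48 h exposures across a concentration-response series topping at 100 uM. Expression changes in CYP4A11 are measured by qRT-PCR relative to DMSO controls.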

Read-out in assay [1]: Cytochrome P450 3A4 (Homo sapiens) (UniProt P08684)
Put plainly: LTEA_HepaRG_CYP3A4: Life Technologies and Expression Analysis (LTEA) Assay for CYP3A4 using HepaRG (AID 2283487). The method in brief: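 Differentiated HepaRG cells, plated 48 h, then dosed 48 h in serum-free induction medium with 0.5% DMSO, 8 half-log concentrations up to 100 uM, duplicate. CYP3A4 mRNA by qRT-PCR, normalized to ACTB/GAPDH/POLR2A; bidirectional fit versus DMSO.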

Read-out in assay [2]: DNA damage-inducible transcript 3 (DDIT3), DDIT3 (gene 1649)
Put plainly: LTEA_HepaRG_DDIT3: Life Technologies and Expression Analysis (LTEA) Assay for DNA damage-inducible transcript 3 (DDIT3) using HepaRG (AID 2283488). An outline of the steps:
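Differentiated human HepaRG cells in serum-free induction medium were exposed in duplicate for 48 h to 8 concentrations (top 100 uM, half-log steps, 0.5% DMSO). DDIT3 mRNA measured by TaqMan qRT-PCR, normalized to ACTB/GAPDH/POLR2A; bidirectional fit versus DMSO.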

Read-out in assay [3]: Pro-epidermal growth factor (Homo sapiens) (UniProt P01133)
Put plainly: LTEA_HepaRG_EGF: Life Technologies and Expression Analysis (LTEA) Assay for Epidermal growth factor (EGF) using HepaRG (AID 2283489). An outline of the steps:
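Concentration-response mRNA assay: HepaRG cells dosed 48 h (max 100 uM, 0.5% DMSO), EGF measured by qRT-PCR and normalized to ACTB/GAPDH/POLR2A.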

Read-out in assay [4]: Early growth response protein 1 (EGR1) transcription factor, EGR1 (gene 1958)
Put plainly: LTEA_HepaRG_EGR1: Life Technologies and Expression Analysis (LTEA) Assay for Early growth response protein 1 (EGR1) transcription factor using HepaRG (AID 2283490). The method in brief:
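Read-out is EGR1 mRNA level by qRT-PCR, normalized to three housekeeping genes and analysed for gain or loss of signal against 0.5% DMSO. Source cells: human HepaRG, treated 48 h at up to 100 uM in half-log dilutions.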

Read-out in assay [5]: Cytochrome P450 3A7 (Homo sapiens) (UniProt P24462)
Put plainly: LTEA_HepaRG_CYP3A7: Life Technologies and Expression Analysis (LTEA) Assay for CYP3A7 using HepaRG (AID 2283492). The method in brief: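 qRT-PCR of CYP3A7 in HepaRG lysates after 48 h treatment; concentration-response (8 points, max 100 uM) analysed bidirectionally relative to 0.5% DMSO controls.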

Read-out in another assay: CYP3A5 (gene 1577)
Put plainly: LTEA_HepaRG_CYP3A5: Life Technologies and Expression Analysis (LTEA) Assay for CYP3A5 using HepaRG (AID 2283493). An outline of the steps: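 Differentiated HepaRG cells in serum-free induction medium were dosed 48 h with test chemicals (8-point half-log series, top 100 uM, 0.5% DMSO, duplicate). CYP3A5 mRNA measured by qRT-PCR, normalized to ACTB, GAPDH, POLR2A; bidirectional fit versus DMSO.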

Read-out in assay [6]: Fatty Acid-Binding Protein 1 (FABP1), FABP1 (gene 2168)
Put plainly: LTEA_HepaRG_FABP1: Life Technologies and Expression Analysis (LTEA) Assay for Fatty Acid-Binding Protein 1 (FABP1) using HepaRG (AID 2283494). The method in brief: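 HepaRG, 48 h post-plating switched to serum-free induction medium, then dosed 48 h (duplicate, 8 pts, ≤100 uM, 0.5% DMSO). RNA → Fluidigm TaqMan qRT-PCR, FABP1 normed to ACTB/GAPDH/POLR2A. Bidirectional curve fit vs DMSO.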

Read-out in assay [7]: Cytochrome P450 4A22 (Homo sapiens) (UniProt Q5TCH4)
Put plainly: LTEA_HepaRG_CYP4A22: Life Technologies and Expression Analysis (LTEA) Assay for Cytochrome P450 4A22 (CYP4A22) using HepaRG (AID 2283495). An outline of the steps: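 Concentration-response (8 points, max 100 uM, 0.5% DMSO) in human HepaRG liver cells after 48 h exposure. CYP4A22 mRNA by TaqMan qRT-PCR with housekeeping-gene normalization.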

Read-out in assay [8]: Cytochrome P450 7A1 (Homo sapiens) (UniProt P22680)
Put plainly: LTEA_HepaRG_CYP7A1: Life Technologies and Expression Analysis (LTEA) Assay for Cytochrome P450 7A1 (CYP7A1) using HepaRG (AID 2283496). The method in brief: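 Gene expression endpoint in human HepaRG liver cells treated for 48 h with test chemicals (up to 100 uM, 0.5% DMSO). Values come from bidirectional concentration-response fitting versus DMSO.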

Read-out in assay [9]: Glutathione S-Transferase (GSTA2), GSTA2 (gene 2939)
Put plainly: LTEA_HepaRG_GSTA2: Life Technologies and Expression Analysis (LTEA) Assay for Glutathione S-Transferase (GSTA2) using HepaRG (AID 2283497). The method in brief:
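HepaRG, 48 h dosing, 8-pt half-log CRC from 100 uM, 0.5% DMSO vehicle, n=2; RNA → Fluidigm TaqMan qRT-PCR; GSTA2 vs ACTB/GAPDH/POLR2A; gain/loss fit vs DMSO.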

Read-out in assay [10]: Glutamate-cysteine ligase catalytic (GCLC), GCLC (gene 2729)
Put plainly: LTEA_HepaRG_GCLC: Life Technologies and Expression Analysis (LTEA) Assay for Glutamate-cysteine ligase catalytic (GCLC) using HepaRG (AID 2283498). An outline of the steps: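 Read-out is GCLC transcript level by Fluidigm-based TaqMan qRT-PCR, normalized to three housekeeping genes and fitted in both directions relative to 0.5% DMSO. Human HepaRG cells received chemicals for 48 h, up to 100 uM.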

Read-out in assay [11]: Glutamate-cysteine ligase regulatory (GCLM), GCLM (gene 2730)
Put plainly: LTEA_HepaRG_GCLM: Life Technologies and Expression Analysis (LTEA) Assay for Glutamate-cysteine ligase regulatory (GCLM) using HepaRG (AID 2283500). An outline of the steps:
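Differentiated human HepaRG cells exposed 48 h in serum-free induction medium to 8-point half-log concentrations (top 100 uM, 0.5% DMSO), in duplicate. GCLM mRNA quantified by qRT-PCR, normalized to ACTB, GAPDH, POLR2A; bidirectional fitting versus DMSO.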

Read-out in assay [12]: Glutathione S-transferase M3 (GSTM3), GSTM3 (gene 2947)
Put plainly: LTEA_HepaRG_GSTM3: Life Technologies and Expression Analysis (LTEA) Assay for Glutathione S-transferase M3 (GSTM3) using HepaRG (AID 2283501). The method in brief: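 Expression of GSTM3 is determined by qRT-PCR in human liver HepaRG cells treated 48 h with an 8-point half-log range from 100 uM in 0.5% DMSO.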

Read-out in assay [13]: Heat shock 70 kDa protein 1 (HSPA1A), gene 3303
Put plainly: LTEA_HepaRG_HSPA1A: Life Technologies and Expression Analysis (LTEA) Assay for Heat shock 70 kDa protein 1 (HSPA1A) using HepaRG (AID 2283502). An outline of the steps:
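Differentiated human HepaRG cells in serum-free induction medium were exposed in duplicate for 48 h to eight concentrations (top 100 uM, half-log steps, 0.5% DMSO). HSPA1A mRNA was quantified by qRT-PCR, normalized to ACTB, GAPDH and POLR2A, and fitted bidirectionally against DMSO.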

Read-out in assay [14]: Hypoxia-inducible factor 1-alpha (Homo sapiens) (UniProt Q16665)
Put plainly: LTEA_HepaRG_HIF1A: Life Technologies and Expression Analysis (LTEA) Assay for Hypoxia-inducible factor 1 (HIF1A) Trancription factor using HepaRG (AID 2283503).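 Note: HIF1A transcript by TaqMan qRT-PCR normalized to ACTB GAPDH and POLR2A.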 The method in brief:
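HepaRG, 48 h exposure, 8-pt half-log series from 100 uM, 0.5% DMSO vehicle, duplicates. Readout: HIF1A transcript by qRT-PCR (Fluidigm array), housekeeping-normalised. Bidirectional curve fit vs DMSO baseline.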

Read-out in assay [15]: 3-Hydroxy-3-Methylglutaryl-CoA Synthase 2 (HMGCS2), HMGCS2 (gene 3158)
Put plainly: LTEA_HepaRG_HMGCS2: Life Technologies and Expression Analysis (LTEA) Assay for 3-Hydroxy-3-Methylglutaryl-CoA Synthase 2 (HMGCS2) using HepaRG (AID 2283504). An outline of the steps: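 This steatosis marker was read as HMGCS2 mRNA change in HepaRG cells treated 48 h with up to 100 uM chemical. Normalisation used housekeeping genes; activity in either direction was fitted relative to 0.5% DMSO vehicle.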

Read-out in another assay: HGF (gene 3082)
Put plainly: LTEA_HepaRG_HGF: Life Technologies and Expression Analysis (LTEA) Assay for Hepatocyte Growth Facto (HGF) using HepaRG (AID 2283505). An outline of the steps: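 Using HepaRG monolayers kept in 0.5% DMSO, chemicals were tested in duplicate over eight half-log concentrations from 100 uM for 48 h. Endpoint: HGF mRNA change relative to DMSO, normalized to ACTB/GAPDH/POLR2A.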

Read-out in assay [16]: Ezrin (EZR), EZR (gene 7430)
Put plainly: LTEA_HepaRG_EZR: Life Technologies and Expression Analysis (LTEA) Assay for Ezrin (EZR) using HepaRG (AID 2283491). The method in brief: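 EZR transcript levels came from Fluidigm qRT-PCR and were normalized to three housekeeping genes after 48 h chemical exposure of HepaRG cells. Dosing used an 8-point half-log series with a 100 uM top concentration in 0.5% DMSO, tested in duplicate; both directions were fitted versus vehicle.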

Sequence of Cytochrome P450 3A4 (Homo sapiens) (P08684 whole entry, looked up): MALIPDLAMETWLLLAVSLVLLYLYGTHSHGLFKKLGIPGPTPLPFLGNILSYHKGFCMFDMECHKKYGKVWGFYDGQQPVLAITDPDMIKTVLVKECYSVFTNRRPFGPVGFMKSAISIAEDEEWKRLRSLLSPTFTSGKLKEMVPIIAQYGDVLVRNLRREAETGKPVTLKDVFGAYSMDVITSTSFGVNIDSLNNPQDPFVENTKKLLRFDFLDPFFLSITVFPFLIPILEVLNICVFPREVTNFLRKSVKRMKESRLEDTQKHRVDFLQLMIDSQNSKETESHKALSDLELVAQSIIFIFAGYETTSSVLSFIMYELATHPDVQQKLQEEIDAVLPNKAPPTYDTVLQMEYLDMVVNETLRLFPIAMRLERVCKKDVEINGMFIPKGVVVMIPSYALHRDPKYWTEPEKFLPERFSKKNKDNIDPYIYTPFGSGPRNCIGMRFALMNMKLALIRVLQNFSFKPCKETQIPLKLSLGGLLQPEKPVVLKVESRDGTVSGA
Sequence of Hypoxia-inducible factor 1-alpha (Homo sapiens) (Q16665 whole entry, looked up): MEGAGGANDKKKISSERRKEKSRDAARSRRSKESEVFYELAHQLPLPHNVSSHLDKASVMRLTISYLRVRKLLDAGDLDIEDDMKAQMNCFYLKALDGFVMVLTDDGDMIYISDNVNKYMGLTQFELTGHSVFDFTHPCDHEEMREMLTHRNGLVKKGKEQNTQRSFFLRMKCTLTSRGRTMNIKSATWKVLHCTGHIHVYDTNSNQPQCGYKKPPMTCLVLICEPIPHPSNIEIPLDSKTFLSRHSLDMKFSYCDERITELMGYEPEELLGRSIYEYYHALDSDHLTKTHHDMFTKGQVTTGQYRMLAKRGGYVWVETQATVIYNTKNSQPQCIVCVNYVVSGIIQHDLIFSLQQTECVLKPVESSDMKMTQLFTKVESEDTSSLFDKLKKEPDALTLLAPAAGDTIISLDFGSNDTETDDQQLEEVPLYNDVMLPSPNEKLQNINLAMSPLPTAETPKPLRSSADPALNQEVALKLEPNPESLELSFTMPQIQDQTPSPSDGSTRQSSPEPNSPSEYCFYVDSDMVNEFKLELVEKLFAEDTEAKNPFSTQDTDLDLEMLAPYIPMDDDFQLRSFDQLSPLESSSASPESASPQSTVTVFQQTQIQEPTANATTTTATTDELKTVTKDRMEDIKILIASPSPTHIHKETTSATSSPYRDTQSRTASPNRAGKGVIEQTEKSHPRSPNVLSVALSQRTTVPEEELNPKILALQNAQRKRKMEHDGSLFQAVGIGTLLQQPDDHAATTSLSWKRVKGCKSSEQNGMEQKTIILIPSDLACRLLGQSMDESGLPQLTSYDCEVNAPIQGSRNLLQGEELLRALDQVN
Sequence of Cytochrome P450 3A7 (Homo sapiens) (P24462 whole entry, looked up): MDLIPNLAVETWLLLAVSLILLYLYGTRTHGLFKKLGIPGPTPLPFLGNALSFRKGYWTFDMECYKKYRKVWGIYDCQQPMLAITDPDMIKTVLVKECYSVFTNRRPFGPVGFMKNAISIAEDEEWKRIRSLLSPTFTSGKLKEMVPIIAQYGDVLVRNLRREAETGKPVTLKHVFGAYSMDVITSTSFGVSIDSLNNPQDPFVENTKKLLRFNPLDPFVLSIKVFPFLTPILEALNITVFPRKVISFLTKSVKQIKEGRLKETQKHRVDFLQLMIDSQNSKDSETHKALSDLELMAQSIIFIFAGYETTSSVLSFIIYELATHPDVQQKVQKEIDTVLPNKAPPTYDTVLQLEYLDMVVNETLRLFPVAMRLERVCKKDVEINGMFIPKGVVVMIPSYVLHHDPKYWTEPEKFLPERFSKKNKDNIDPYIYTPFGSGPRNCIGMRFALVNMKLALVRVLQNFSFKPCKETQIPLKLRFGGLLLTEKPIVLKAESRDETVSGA

Turning to `CCOP(=S)(OCC)SCSC(C)(C)C`, the call (with CYP4A11 (gene 1579); in assay [1]; in assay [2]; in assay [3]; in assay [4]; in [7]) was inactive. In addition, the call in assay [9], in assay [10], in [11], in [12], in assay [13] and in [14] was inactive. In addition, in the assay with HGF (gene 3082), the compound was called inactive. Also, the AC50 in [5] is 16.5 µM (active); with CYP3A5 (gene 1577), 2.83 µM (active); in assay [6], 50 µM (active); in assay [8] it was 16.3 µM (active); in assay [15] it was 14.7 µM (active).
On to `Cc1ccccc1O`, for which the call (in the assay with CYP4A11 (gene 1579); in assay [1]; in assay [2]; in [3]; in assay [4]; in assay [16]) was inactive. Also, the result (in [5]; with CYP3A5 (gene 1577); in assay [6]; in assay [7]; in assay [8]; in assay [9]) was inactive. Besides, the outcome (in assay [11]; in assay [12]; in assay [13]; in assay [14]; in assay [15]; in the assay with HGF (gene 3082)) was inactive.
As for `O=C(O)C(F)(F)C(F)(F)C(F)(F)C(F)(F)C(F)(F)C(F)(F)C(F)(F)C(F)(F)F`, the AC50 in the assay with CYP4A11 (gene 1579) is 89.5 µM (active); in assay [1], 81.7 µM (active); in [2], 77.9 µM (active); in assay [4] it was 83.4 µM (active); in [16] it was 77 µM (active); in assay [5], 89 µM (active). Besides, the AC50 in assay [6] is 81.1 µM (active); in [7], 90 µM (active); in assay [8], 86.7 µM (active); in assay [9] it was 86.8 µM (active); in assay [11], 77 µM (active); in [15], 80.4 µM (active). In addition, the AC50 with HGF (gene 3082) was 50 µM (active). Further, the compound was called inactive (in assay [3]; in the assay with CYP3A5 (gene 1577); in assay [14]).
Take `Clc1ccc(Cl)cc1`: the outcome (with CYP4A11 (gene 1579); in [1]; in [2]; in assay [3]; in [4]; in assay [16]) was inactive. Further, the result (in [5]; with CYP3A5 (gene 1577); in assay [6]; in assay [7]; in assay [8]; in [9]) was inactive. The compound was called inactive (in assay [11]; in assay [12]; in assay [13]; in [14]; in [15]; in the assay with HGF (gene 3082)).
For `CCC(C)c1cc([N+](=O)[O-])cc([N+](=O)[O-])c1O` (configuration not stated), the AC50 with CYP4A11 (gene 1579) is 2.78 µM (active); in assay [1] it was 2.37 µM (active); in assay [2], 5.95 µM (active); in [3], 1.97 µM (active); in [4] it was 17.1 µM (active); in assay [16] it was 3.74 µM (active). Moreover, the AC50 in assay [5] is 1.57 µM (active); with CYP3A5 (gene 1577) it was 15.5 µM (active); in [6], 1.27 µM (active); in assay [7] it was 2.35 µM (active); in assay [8], 2.67 µM (active); in assay [9], 2.72 µM (active). For the same compound, the AC50 in assay [11] was 50 µM (active); in [13], 2.49 µM (active); in [14] it was 18.5 µM (active); in [15] it was 2.93 µM (active); with HGF (gene 3082), 2.87 µM (active).
